Results filed as inconclusive are left out. A number with no mark means an inactive call. Activity calls are given as the source filed them. The call rests on the fitted dose curve.
Test: qHTS assay to identify small molecule agonists of the hypoxia (HIF-1) signaling pathway - cell viability counter screen (AID 1224844); further: nearly all actives have a fitted effect of over 50% in size
Details: HRE-bla ME-180 viability, CellTiter-Glo luminescence, 17 h; series mostly up to 76.8 µM; activity change, negative = cytotoxicity: at the top concentration
Outline: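 HRE-bla ME-180 cells, 2,000/well in 0.5% dialyzed FBS medium, treated 17 h at 37C with compounds. Viability read in the same wells as the bla reporter, by CellTiter-Glo luminescence after 30 min at room temperature.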
On the % scale 0 is the no-effect control and ±100 the full control effect; potency means the concentration at half of the fitted maximal effect.

Structure (SMILES)	Potency	activity change, negative = cytotoxicity
CCN(CC)C(=O)c1cc(S(=O)(=O)Cc2ccccc2)c(N2CCC(c3ccccc3)CC2)cc1N(CC)CCN(C)C	10.8 µM (active)	
Clc1nnc(Cl)c2ccccc12		-5.9%
O=[N+]([O-])c1cccc(C(F)(F)F)c1		9.58%
CC(C)(C)NSc1nc2ccccc2s1		-13.4%
CC(C)(c1cc(Br)c(OCC(Br)CBr)c(Br)c1)c1cc(Br)c(OCC(Br)CBr)c(Br)c1 (centres undefined)		-23.1% [at 35.3 µM]
CCC(CC)(CC(=O)Nc1cccc(/C=C/c2nc(C3CCC3)cs2)c1)C(=O)O		4.37% [at 35.3 µM]
COc1cc(/C=C/c2ccccc2)oc(=O)c1		-27.7%
CCOC(=O)NNc1ccc(N(CC)CC(C)O)nn1 (centres undefined)		5.59% [at 35.3 µM]
O=C1CCCCCCCCCCCCCCCO1		3.41%
COCCOc1cc2cc(C(=O)NC3CCN(C(C)C)CC3)n(CC(=O)Nc3ccc(Cl)cn3)c2cn1		0.12%
CC1=Nc2ccccc2C1(C)C		9.64%
O=C1C(c2[nH]c3ccc(S(=O)(=O)O)cc3c2O)=Nc2ccc(S(=O)(=O)O)cc21		-22.1%
c1ccc(SSc2ccccc2)cc1		-7.86%
S=C([S-])NCCNC(=S)[S-].S=C([S-])NCCNC(=S)[S-].[Mn+2].[Zn+2]		-2.4% [at 35.3 µM]
O=C(O)Cc1ccccc1Nc1c(Cl)cccc1Cl	inactive	
COc1cc(S(=O)(=O)O)c(C)cc1N=Nc1c(O)ccc2cc(S(=O)(=O)O)ccc12		-10.7%
Nc1ccc(NCCO)c([N+](=O)[O-])c1		-5.75%
CC(CO)Oc1ccccc1 (centres undefined)		5.99%
O=C(/C=C/c1ccc(O)c(O)c1)O[C@@H](C(=O)O)[C@@H](OC(=O)/C=C/c1ccc(O)c(O)c1)C(=O)O		2.09%

— PubChem BioAssay (Tox21)
